Reference: the supplement of paper PMC13380429

System: Vero E6 infected with SARS-CoV-2
Test: inhibition of SARS-CoV-2 cytopathic effect; higher = more antiviral protection, active = above 15
Conditions: 48 h

Measured: inhibition of SARS-CoV-2 cytopathic effect

CC(C)Oc1cccc(-n2c(CCc3c[nH]c4ccc(Br)cc34)nc3ccccc3c2=O)c1
inactive: 1 nM -1.06% | 8.33 nM 2.18% | 100 nM 2.14% | 833.33 nM 0.14% | 10000 nM 0.06%

O=C(c1ccc(OCCCc2c[nH]cn2)cc1)C1CC1 [ciproxifan]
inactive: 1 nM -1.13% | 8.33 nM -1.91% | 100 nM -1.12% | 833.33 nM 9.43% | 10000 nM 10.2%

C#Cc1cccc(Nc2ncnc3cc(OCCOC)c(OCCOC)cc23)c1 [erlotinib]
inactive: 1 nM -0.8% | 8.33 nM -0.26% | 100 nM -1.96% | 833.33 nM -4.63% | 10000 nM -14.6%

Nc1nc2ccc(Cl)cc2c2nc(-c3ccco3)nn12
inactive: 1 nM 3.02% | 8.33 nM 1.43% | 100 nM -1.65% | 833.33 nM -3.37% | 10000 nM 1.46%

Cc1cc(-c2nc(-c3ccc(OC(F)(F)F)cc3)no2)nn1Cc1ccnc(N2CCN(C3CC3)CC2)c1
inactive: 1 nM 0.33% | 8.33 nM -2.02% | 100 nM -12.6% | 833.33 nM 0.7% | 10000 nM -8.83%

Cc1cc(C)c2c(c1)[C@@H](N(Cc1cc(C(F)(F)F)cc(C(F)(F)F)c1)c1nnn(C)n1)CCCN2C[C@H]1CC[C@H](C(=O)O)CC1 [evacetrapib]
inactive: 1 nM 2.13% | 8.33 nM -0.17% | 100 nM -3.28% | 833.33 nM -0.14% | 10000 nM 3.85%

C[C@]1(O)C[C@@H](c2nc(-c3ccc4ccc(-c5ccccc5)nc4c3)c3c(N)nccn32)C1 [linsitinib]
inactive: 1 nM 1.22% | 8.33 nM -0.2% | 100 nM -1.12% | 833.33 nM 0.58% | 10000 nM 1.2%

Cc1c(OCC(F)(F)F)ccnc1C[S+]([O-])c1nc2ccccc2[nH]1 (stereo not given) [lansoprazole]
inactive: 1 nM 3.22% | 8.33 nM 0.73% | 100 nM -0.31% | 833.33 nM -1.96% | 10000 nM -1.14%

CN(C)C(=O)c1ccc(S(=O)(=O)c2ccc(NC(=O)[C@@](C)(O)C(F)(F)F)c(Cl)c2)cc1
inactive: 1 nM -0.45% | 8.33 nM 0.49% | 100 nM 0.27% | 833.33 nM 0.59% | 10000 nM -3.54%

O=S(=O)(N[C@H](CO)C(C(F)(F)F)C(F)(F)F)c1ccc(Cl)s1 [begacestat]
inactive: 1 nM -4.03% | 8.33 nM -5.1% | 100 nM -1.3% | 833.33 nM -4.51% | 10000 nM -7.85%

CC(C)(C)OC(=O)N[C@H]1CCCCC/C=C\[C@@H]2C[C@@]2(C(=O)NS(=O)(=O)C2CC2)NC(=O)[C@@H]2C[C@@H](OC(=O)N3Cc4cccc(F)c4C3)CN2C1=O [danoprevir]
inactive: 1 nM 1.7% | 8.33 nM 1.4% | 100 nM 1.06% | 833.33 nM 0.24% | 10000 nM -1.76%

CC1=C(CCC(=O)O)c2cc3[nH]c(cc4nc(cc5[nH]c(cc1n2)c(C)c5C(C)O)C(C)=C4C(C)O)c(C)c3CCC(=O)O (stereo not given) [hematoporphyrin]
inactive: 1 nM 0.75% | 8.33 nM 5% | 100 nM 1.48% | 833.33 nM -0.76% | 10000 nM -6.32%

[O-][n+]1cccc(CO)c1 [mepiroxol]
inactive: 1 nM 0.82% | 8.33 nM -0.73% | 100 nM 2.65% | 833.33 nM -0.59% | 10000 nM 2.31%

OCCCCO [1,4-butanediol]
inactive: 1 nM -4.4% | 8.33 nM -1.22% | 100 nM -1.14% | 833.33 nM 0.26% | 10000 nM -1.17%

O=C(Nc1ccccc1F)N[C@H]1N=C(c2ccccc2)c2ccccc2NC1=O
inactive: 1 nM 0.66% | 8.33 nM 0.41% | 100 nM -0.15% | 833.33 nM -1.67% | 10000 nM -0.49%

N=C1NC(=O)/C(=C/c2ccc(O)cc2)S1 [mirin]
inactive: 1 nM -0.65% | 8.33 nM 0.66% | 100 nM -0.71% | 833.33 nM -3.88% | 10000 nM 1.33%

FC(F)(F)C(F)(F)C(F)(F)N(C(F)(F)C(F)(F)C(F)(F)F)C(F)(F)C(F)(F)C(F)(F)F [perfluamine]
inactive: 1 nM -4.49% | 8.33 nM -1.58% | 100 nM -5.22% | 833.33 nM -3.78% | 10000 nM -1.62%

OCc1c[nH]c2ccccc12 [indole-3-carbinol]
inactive: 1 nM -1.46% | 8.33 nM 0.47% | 100 nM -3.76% | 833.33 nM -0.69% | 10000 nM -14.3%
